Source: PubChem BioAssay (several laboratories)
TROY NFkB inh: TROY signaling inhibition; Q293 LMP1-TROYcd NF-kB luciferase reporter, 4 h; inhibition, % at 10 µM; 360,000 tested, 0.98% active; AID 1347056;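 active = compounds whose plate-normalised and pattern-corrected inhibition of the luciferase reporter signal at the single screening dose is 50% or more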
PAX8 inh HTS: lowers PAX8-driven luciferase in RMG-I cells. RMG-I TPO-luciferase reporter, SteadyGlo, 24 h. inhibition, % at 12.6 µM. 360,000 tested, 1.2% active;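 active = mean replicate inhibition at least 60% with every replicate also reaching 60%; inconclusive = only one of the two criteria is met; inactive = mean below 60% and not all replicates reaching 60%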;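 also: luciferase light reporting Pax8 driven TPO promoter activity; plate controls were median of neutral control wells for no effect and mitoxantrone controls for full effect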
EWS-Fli block: EWS/Fli transcriptional activity inhibition; inhibition, % at 12.6 µM; A673 NR0B1-luciferase reporter, viability-normalised; 350,000 tested, 0.67% active;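 active = mean inhibition of at least 50% after viability correction, with every replicate also passing that limit; inconclusive = mean reaches 50% but only one of two replicates passes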;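 also: firefly luciferase signal divided by Alamar Blue viability fluorescence both relative to DMSO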
TWEAK-Fn14 inh: blocks TWEAK-Fn14 interaction in a reporter cell assay. TWEAK-stimulated Fn14 reporter cells, luciferase luminescence, 8 h. inhibition, % at 10 µM. 360,000 tested, 2% active; in the data active = inhibition above about 50%
LGR2 antag: blocks bursicon-induced cAMP signaling via Drosophila LGR2 | HEK293 LGR2, CRE-luciferase, bursicon-stimulated, 4 h | inhibition, % at 9.99 µM | 380,000 tested, 0.35% active;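 active = drop in luminescence signal, shown as inhibition above about 50% in the replicate tests, limit read from the data, passing the limit was not always enough; inconclusive = probably only some replicates passing the limit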;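 also: agonist challenge used bursicon conditioned medium at about half maximal strength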
EBV LMP1 NFkB: inhibitors of Epstein-Barr LMP1-induced NF-kappaB reporter; inhibition, % at 12.5 µM; LMP1-induced NF-kappaB luciferase reporter cells, luminescence; 350,000 tested, 0.69% active; in the data active = inhibition above about 41%; inconclusive = no clear call, values can overlap the other calls;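 also: 0% = neutral control wells and 100% = reference inhibitor control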
The depositor's hits bear a star; u = inconclusive; x = no result shown. An excerpt weighted towards active compounds, which were near 3.2% of everything screened.

SMILES | TROY NFkB inh | PAX8 inh HTS | EWS-Fli block | TWEAK-Fn14 inh | LGR2 antag | EBV LMP1 NFkB
COc1ccc([C@H]2C=C(C(=O)N3CCCCC3)O[C@@H](OCc3ccc(CO)cc3)C2)cc1 | x | x | -20.8 | x | x | x
O=C(NC1=NC2CCCCC2N1)c1ccccc1 (configuration not stated) | 43.6 | x | x | 76.3* | -4.5 | 29.2
O=C(C[C@H]1C[C@@H]2c3cc(NC(=O)CC4CC4)ccc3O[C@@H]2[C@@H](CO)O1)NCc1ccncc1 | x | -14.8 | -6.1 | x | -0.4 | x
CCOC(=O)C1CCN(C(=O)CNC(=O)OC(C)(C)C)CC1 | 3.2 | x | x | -1.8 | -3.1 | 43.2*
O=C(Cc1ccccn1)NCC[C@H]1CC[C@H](NC(=O)Nc2ccccc2)[C@H](CO)O1 | x | 0.2 | -5.7 | x | 18.6 | x
CN(C)c1ccc(C(O)Cc2nc3ccccc3n2C)cc1 (configuration not stated) | 79.3* | 42.2 | -57.9 | 73.8* | 49.5 | 11.3
COc1ccc(-c2ccc3c(c2)[C@H]2[C@H](CCN2C(=O)Cc2cccnc2)[C@H](CO)N3C)cc1 | x | 85.6* | 6.5 | x | x | x
CCC(C)(C)NC(=O)C(c1ccc(C)cc1)N(Cc1cccs1)C(=O)c1ccc2c(c1)OCCO2 (configuration not stated) | 54.5* | x | x | 88.2* | x | -0.4
COc1ccccc1NC(=O)N1CC(=O)N2[C@H](C1)[C@H](c1ccc(C#Cc3ccc(F)cc3)cc1)[C@@H]2CO | x | x | x | x | -3.4 | x
O=C(N/N=C/c1ccc(F)cc1)c1c(O)c2ccccc2[nH]c1=O | 13.5 | -10.1 | -9.1 | 42.2 | -17.3 | 28.8
COc1cccc(S(=O)(=O)N(C)C[C@H]2OCc3ccccc3-c3ccccc3C(=O)N([C@H](C)CO)C[C@H]2C)c1 | x | -2.9 | 15.8 | x | 8.2 | x
C[C@H]1CN([C@@H](C)CO)C(=O)Cc2cc(N(C)C)ccc2O[C@@H]1CN(C)Cc1ccc(C(F)(F)F)cc1 | x | 17.0 | 5.3 | x | -22.1 | x
CC(=O)/C(C#N)=C1\NC(=O)C(Cc2ccccc2)S1 (configuration not stated) | 2.7 | x | x | 63.8* | 9.2 | 7.7
CN1C(=O)C2C(C1=O)C1C=C(CCCO)C2C(c2ccc(CN3CCCC3)cc2)N1Cc1sc2ccccc2c1Cl (configuration not stated) | x | 8.7 | 0.2 | x | x | x
O=C(O)c1ccc(-c2noc(-c3ccccc3F)n2)cc1 | -7.0 | -9.4 | -9.2 | 51.8* | 10.7 | -13.6
CCOC(=O)/C=C(\C)Sc1cc(=O)oc2ccccc12 | 2.4 | 64.0* | x | 56.8* | x | 49.5*
Cc1ccc(-c2onc(C)c2C)cc1S(=O)(=O)N1CCOc2ccccc21 | 44.0 | 16.2 | x | 64.2* | 19.7 | 17.9
COC(=O)C1=C(C)N(Cc2cccc(C(F)(F)F)c2)C(=NCc2ccc(C(F)(F)F)cc2)NC1c1ccc(Cl)cc1 (configuration not stated) | x | 11.6 | 40.8 | x | 55.1* | x
CCCC(C(=O)NCc1ccco1)N(CC1CCCO1)C(=O)CNS(=O)(=O)c1ccc(F)cc1 (configuration not stated) | -19.2 | -5.7 | -6.2 | -4.0 | -17.8 | -0.5
COc1ccc(S(=O)(=O)N(C)C[C@@H]2OCCCC[C@H](C)Oc3ccc(NC(=O)NC4CCCCC4)cc3C(=O)N([C@@H](C)CO)C[C@@H]2C)cc1 | x | 66.0* | 13.3 | x | -10.2 | x
CCC(C)NC(=O)CC(NS(=O)(=O)c1ccc(Cl)cc1)c1ccco1 (configuration not stated) | 10.7 | x | x | 59.3* | x | -1.1
C[C@H]1CN([C@@H](C)CO)C(=O)c2cc(NS(C)(=O)=O)ccc2O[C@H]1CN(C)S(=O)(=O)c1ccc(Cl)cc1 | x | x | -1.1 | x | 7.2 | x
C[C@@H]1CCCCO[C@@H](CN(C)Cc2ccc(C(F)(F)F)cc2)[C@H](C)CN([C@H](C)CO)C(=O)c2cc(NC(=O)Nc3ccccc3)ccc2O1 | x | 77.9* | 10.1 | x | 0.7 | x
COc1cccc(-c2cnc(C(O)c3cccc(F)c3)[nH]2)c1 (configuration not stated) | 52.1* | -115.7 | -78.6 | 41.6 | -44.0 | x
O=C(C[C@@H]1C[C@H]2c3cc(NC(=O)c4cccnc4)ccc3O[C@H]2[C@@H](CO)O1)NCc1ccccc1F | x | 4.0 | -1.3 | x | -11.8 | x
SMILES | TROY NFkB inh | PAX8 inh HTS | EWS-Fli block | TWEAK-Fn14 inh | LGR2 antag | EBV LMP1 NFkB
c1ccc(N2CCN(c3nc4cc5c(cc4s3)OCO5)CC2)cc1 | -20.2 | -185.4 | x | 16.7 | x | -1.8
CC(=O)Nc1cc(-c2cccc(C(=O)NCCN(C)C)c2)cn2c(-c3cccc(C(F)(F)F)c3)cnc12 | -17.8 | 106.4* | 55.1* | -313.9 | -3.6 | x
Cc1cc(C(=O)COC(=O)c2ccc(Cl)c(S(N)(=O)=O)c2)c(C)n1CC1CCCO1 (configuration not stated) | 71.9* | -196.5 | -28.3 | 63.5* | 24.5 | -13.2
O=C(Nc1cccc(Cl)c1)c1cc(N=Nc2ccc([N+](=O)[O-])cc2Cl)ccc1O | 39.2 | -2.0 | -24.7 | 82.8* | -15.2 | 2.6
C[C@@H]1CN([C@H](C)CO)C(=O)c2cc(NS(C)(=O)=O)ccc2O[C@@H]1CN(C)CC1CCCCC1 | x | 1.1 | -9.9 | x | 10.5 | x
COc1cccc(S(=O)(=O)N(C)C[C@@H]2OCc3ccccc3-c3c(n(C)c4ccccc34)C(=O)N([C@H](C)CO)C[C@@H]2C)c1 | x | 75.3* | 8.2 | x | 6.3 | x
Cc1sc2nc(SCC(=O)Nc3c(C)n(C)n(-c4ccccc4)c3=O)n(C)c(=O)c2c1C | 7.3 | 16.3 | x | 58.5* | x | 0.5
Cc1nc2sc(C(c3ccco3)N3CCN(C(c4ccccc4)c4ccccc4)CC3)c(O)n2n1 (configuration not stated) | 7.0 | 87.5* | -2.9 | 24.2 | -10.8 | 7.7
CC(C)NC(=O)N(O)C1N(C(C)C)C(=O)N(Cc2ccc3c(c2)OCO3)C1(C)C (configuration not stated) | 11.0 | 15.9 | -2.3 | -30.4 | 15.0 | 3.8
CCC(=O)N(C)C[C@@H]1Oc2ncc(C#CCC(C)C)cc2C(=O)N([C@@H](C)CO)C[C@H]1C | x | x | -7.0 | x | 11.2 | x
CC(=O)Nc1ccc(C=NNC(=O)CCCC(=O)NN=Cc2ccc(NC(C)=O)cc2)cc1 | 1.9 | 7.1 | -2.8 | 18.9 | 2.7 | 80.6*
CCOC(=O)CN(C(=O)CSc1nnc(-c2ccncc2)n1CCCOC)c1ccccc1 | 57.6* | 11.3 | x | -10.0 | x | 0.6
CC(C)NC(=O)N(C)C[C@@H]1Oc2ncc(-c3cccc(F)c3)cc2C(=O)N([C@H](C)CO)C[C@@H]1C | x | x | 1.1 | x | -12.3 | x
O=C(Nc1ccccc1)c1cc(C2CCCN(C(=O)C3CC3)C2)on1 (configuration not stated) | 76.3* | -4.5 | 50.2 | 92.9* | 83.8* | x
Cn1cc(Br)c(C(=O)N/N=C/c2cccc(OC3CSC3)c2)n1 | -51.9 | -15.2 | -20.7 | -9.1 | -24.9 | -10.5
CCC(OC(=O)c1ccc(S(C)(=O)=O)c([N+](=O)[O-])c1)C(=O)NC1C2CC3CC(C2)CC1C3 (configuration not stated) | 41.1 | 94.3* | 47.4 | 100.1* | 6.5 | x
OC(CCCN1CCCCC1)(c1ccccc1)c1ccccc1 | 8.9 | -1.7 | 3.5 | 4.3 | -9.5 | 88.7*
COC(=O)C1CCN(C(c2ccc(OC)c(OC)c2)c2sc3nc(C)nn3c2O)CC1 (configuration not stated) | 2.6 | -11.0 | -2.6 | 14.0 | -2.1 | 6.6
Cc1cccnc1C1=NOC(Cc2ccccc2)C(=O)N1Cc1ccc(F)cc1 (configuration not stated) | -61.1 | -5.9 | -2.9 | 18.9 | 12.4 | x
CO[C@H]1CN(C)C(=O)c2ccc(NC(=O)C3CC3)cc2OC[C@@H](C)N(CCC(F)(F)F)C[C@H]1C | x | -4.5 | 1.5 | x | 13.4 | x
